Reference: PubChem BioAssay AID1508622 (National Center for Advancing Translational Sciences (NCATS), 2021)
Unmarked numbers belong to inactive results. The call rests on the fitted dose curve; in most records, active means well fitted activation curve with a large enough effect; inconclusive means small, poorly fitted or top-dose-only effect; inactive means no such curve, though single readings can be large or run the other way.

Experiment: Confirmatory qHTS for Identification of Small Molecule Activators of Huntingtin-Antisense Promoter Activity
Conditions: HEK293 HTT-AS promoter firefly luciferase reporter, 24 h; series mostly up to 57.5 µM; activity change, positive = activation: at the top concentration
Source text: Assay Provider: Russell L. Margolis M.D.
Department Neurology, Johns Hopkins University School of Medicine, Baltimore, MD
Huntington's Disease (HD) is a neurodegenerative disorder caused by a CAG repeat expansion in exon 1 of huntingtin (HTT). While there are currently no disease-modifying treatments for HD, recent efforts have focused on development of nucleotide-based therapeutics to lower HTT expression. As an alternative to siRNA or oligonucleotide methods, we hypothesized that suppression of HTT expression might be accomplished by small molecules that either (1) directly decrease HTT expression by suppressing HTT promoter activity or (2) indirectly decrease HTT expression by increasing the promoter activity of HTT-AS, the gene antisense to HTT that appears to inhibit expression of HTT.
We developed and employed a high throughput screen for modifiers of HTT and HTT-AS promoter activity using luminescent reporter HEK293 cells; of the 52,041 compounds tested, we identified 898 replicable hits. We used a rigorous stepwise approach to assess compound toxicity and the capacity of the compounds to specifically lower huntingtin protein in 5 different cell lines, including HEK293 cells, HD lymphoblastoid cells, mouse primary neurons, HD iPSCs differentiated into cortical-like neurons, and HD hESCs. We found no compounds which were able to lower huntingtin without lowering cell viability in all assays, though the potential efficacy of a few compounds at non-toxic doses could not be excluded.
SEQUENCE No. (1, 2, 3, etc.); […] (e.g., Cells, Incubation, Reagent, etc.); VALUE and DESCRIPTION.
1; Reagent; 4 uL; 2,500 Hek293 luciferase reporter cells per wells
3; Compound; 23 nL; Control inhibitor / compound library
5; Reagent; 2.5 uL; Firefly Luc reagent; Dual-Glo Luciferase Reporter Assay System (Promega)
6; Time; 10 min; room temperature incubation
7; Detection; Luminescence; FLuc
NOTES (numbers refer to sequence above)
1; High-throughput screening, measuring luminescence from a Hek293 luciferase reporter, was performed in 1,536 well white-walled tissue-culture treated plates. 2,500 cells were plated in 4 uL of Opti-MEM per well using a Multidrop Combi Reagent Dispenser (ThermoFisher).
2; Assay plates were cultured for 24 hours.
3; Control inhibitor (PTC124; final concentration of 50 uM) and compound library (at final concentrations of 460 nM - 57.5 uM) were added to the assay plate using the Kalypsis Pintool Robotic System equipped with 1536 pinheads.
4; Cells were then incubated for 24 hours at 37C prior to luminescence measurements.
5; In all cases, luminescence was measured using the Dual-Glo Luciferase Reporter Assay System (Promega) following the manufacturer's instructions.
6; Room temperature incubation.
7; Luminescence signal was obtained using the PerkinElmer ViewLux plate reader. Results were normalized to vehicle control (0% activity) and zero RLU (-100% activity).

Question: Which “activity change, positive = activation” value does the source give for `O=C(N[C@H]1CN2CCC1CC2)c1ccc(Cl)cc1` here?
Answer: -6.33%

Question: For `Cc1ccc(-n2c(/C=C\c3ccc(F)c(F)c3)nc3ccccc3c2=O)c(C)c1`, which “activity change, positive = activation” value is on record?
Answer: -7.94%

Question: For `Cc1ccccc1Cn1cccc(C(=O)Nc2nc3ccccc3s2)c1=O`, which “activity change, positive = activation” value is on record?
Answer: -57.1%

Question: Which “activity change, positive = activation” value does the source give for `CC(C)(O)C=CC(=O)[C@](C)(O)[C@H]1[C@H](O)C[C@]2(C)[C@@H]3CC=C4[C@@H](C=C(O)C(=O)C4(C)C)[C@]3(C)C(=O)C[C@@]12C` here?
Answer: -94.1%

Question: With `COC(=O)c1ccc(NC(=O)c2cccn(Cc3ccccc3C)c2=O)cc1` as the compound, how does the “activity change, positive = activation” value read?
Answer: -84.1%

Question: For `CC(C)N[C@@H]1CCn2c(=O)[nH]c3cccc(c32)[C@@H]1O`, which “activity change, positive = activation” value is on record?
Answer: -4.14%

Question: With `CCOc1ccc(NC(=O)c2cccn(Cc3cccc(Cl)c3)c2=O)cc1` as the compound, how does the “activity change, positive = activation” value read?
Answer: -91.2%

Question: Which “activity change, positive = activation” value does the source give for `CCN(CC)C(=O)N[C@@H]1C=C2c3cccc4[nH]cc(c34)C[C@@H]2N(C)C1` here?
Answer: -9.95%

Question: Which “activity change, positive = activation” value does the source give for `CCN(CC)C(=O)c1ccc(NC(=O)CCn2nc(-c3ccc(Cl)cc3)c3ccccc3c2=O)cc1` here?
Answer: -34.6%

Question: For `O=c1c2ccccc2nc(/C=C/c2cccc3ccccc23)n1-c1ccccc1Cl`, which “activity change, positive = activation” value is on record?
Answer: -10.9%

Question: For `Cc1cc(-n2c(/C=C/c3ccc(Br)s3)nc3ccccc3c2=O)ccc1Br`, which “activity change, positive = activation” value is on record?
Answer: -10.7%

Question: With `Cc1cccc(-n2c(/C=C\c3cccc(Br)c3)nc3ccccc3c2=O)c1` as the compound, how does the “activity change, positive = activation” value read?
Answer: -4.07%

Question: For `CSc1ccc(CN2CCN(C(=O)COc3cccc(C)c3)CC2)cc1`, which “activity change, positive = activation” value is on record?
Answer: -83.9%

Question: For `CCCOc1ccc(C2SCC(=O)Nc3c2c(C)nn3-c2cccc(C)c2)cc1OC` (configuration not stated), which “activity change, positive = activation” value is on record?
Answer: -25.4%

Question: With `Cc1ccc(-n2c(/C=C/c3ccc(Br)s3)nc3ccccc3c2=O)cc1` as the compound, how does the “activity change, positive = activation” value read?
Answer: -11.2%

Question: With `CCCCc1ccc(NC(=O)c2cccn(Cc3ccc(Cl)cc3)c2=O)cc1` as the compound, how does the “activity change, positive = activation” value read?
Answer: -94.5%

Question: Which “activity change, positive = activation” value does the source give for `Nc1c(C(=O)Nc2ccc(Cl)c(C(F)(F)F)c2)sc2nc3c(cc12)N1CCC3CC1` here?
Answer: -91.5%

Question: For `N#Cc1ccccc1NC(=O)c1cccn(Cc2ccccc2)c1=O`, which “activity change, positive = activation” value is on record?
Answer: -45.2%

Question: With `COc1ccc(-n2c(/C=C\c3ccccc3F)nc3ccccc3c2=O)cc1OC` as the compound, how does the “activity change, positive = activation” value read?
Answer: -15.9%

Question: With `O=c1c2ccccc2nc(/C=C\c2ccc(F)cc2)n1-c1ccccc1F` as the compound, how does the “activity change, positive = activation” value read?
Answer: -17%

Question: For `CCOC(=O)c1ccc(NC(=O)c2cccn(Cc3ccccc3F)c2=O)cc1`, which “activity change, positive = activation” value is on record?
Answer: -95.2%

Question: Which “activity change, positive = activation” value does the source give for `COc1cccc(C2SCC(=O)Nc3c2c(C)nn3-c2ccc(C)c(Cl)c2)c1OC` (configuration not stated) here?
Answer: -31.6%
